The campaign covered roughly 69,000 compounds. About 8,600 (12%) showed an effect of 50% or more. What follows is part of a selection rich in strong results, with near analogues and random picks from the rest.

The test system of the test is Plasmodium berghei. As to the kind of experiment: Screen against P. berghei liver stage (PbLuc), transformed with Luciferase, at 10uM. Format: functional, HepG2. The conditions noted are these: tested at 10 uM.
Take `CC1=Nc2c(c(=O)[nH]n2C2CCCC2)C(c2ccc(C(=O)O)cc2)S1` (centres undefined): the INHIBITION is recorded as 26.65%.
With `COCC1CN(C(=O)c2ccccn2)Cc2nccn2C1` (centres undefined) the figure was 11.5%; with `Cc1nn(Cn2ccc(C(=O)N3CCC(C)CC3)n2)c(C)c1Cl`, -20.8%.
Consider `COc1coc(CN2CCCC(CCc3ccc(F)c(F)c3)C2)cc1=O` (centres undefined), for which the INHIBITION worked out at 63.6%.
In the case of `COc1ccccc1C(C)CC(=O)N1CCCS1(=O)=O` (centres undefined) it was -6.7%.
With `Cc1noc(C)c1-c1ccnc(C2CCN(S(=O)(=O)N(C)C)CC2)c1`, the INHIBITION is on record as 35.2%.
For `CN(Cc1nc(Cc2cccc(C(F)(F)F)c2)no1)C(C1CC1)C1CC1`, the INHIBITION was found to be 27.6%.
For the molecule `CCOC1Sc2nnc(C)n2N=C1c1ccc(Cl)cc1` (centres undefined), the INHIBITION worked out at 31.8%.
With `CN1[C@H](CN2CCCC2)C[C@@H]2CN(C(=O)c3cccn3C)CC[C@@H]21` the figure was 14.1%; with `Cn1cc(C(NCc2ccc(F)cc2)c2cccc(F)c2)cn1` (centres undefined), 15%; with `CCOCCCC(=O)NCc1ccc(N2CCCCC2)cc1`, 42.7%.
In the case of `CCN(CC(=O)N(C)C)C(=O)c1ccc(-c2nc(C)cs2)cc1` it was 30.9%.
In the case of `COCCN(Cc1cccnc1)S(=O)(=O)c1cccc(F)c1F`, the INHIBITION was 29.4%.
With `CCOC(=O)C1(Cc2ccccc2)CCCN(Cc2nccn2CC)C1` (centres undefined) the figure was 35.4%.
With `Cc1ncsc1CN1CC[C@H]2C(=O)N(c3ccccc3)CCO[C@H]2C1` the figure was 23.3%; with `c1cnc(NCc2nnn3c2CN(Cc2cccs2)CCC3)nc1`, 24.9%.
Turning to `Cc1ccsc1CN(Cc1cccnc1)C1CC(C)(C)NC(C)(C)C1`, the INHIBITION is recorded as 33.7%.
In the case of `CC(C)N(C)Cc1cncc2c1CCN(C(=O)c1cccc(C#N)c1)C2` it was 12.7%.
In the case of `COc1cccc(CN2CCC3(CC2)CCN(c2ncc(C)cn2)C3)c1` it was 65.9%; in that of `Cc1sc(NC(=O)CCC(=O)O)c(C(N)=O)c1-c1ccc(Cl)cc1Cl`, 41.6%.
In the case of `CC(C)Cc1nc(CN2CCC(NC(=O)c3cccs3)CC2)no1` it was 24.2%; in that of `N#Cc1ccc(SCCC(=O)NC(N)=O)cc1`, -33.4%; in that of `CN(C)CCN(Cc1ccc(C(F)(F)F)cc1)C(=O)c1cc[nH]n1`, 63.3%.
For the molecule `CCOc1ncccc1NC(=O)NC1CCCN(S(C)(=O)=O)C1` (centres undefined), the INHIBITION turned out to be -2.19%.
With `Cc1cnn(CC2CCCN2Cc2coc(-c3ccc(F)cc3)n2)c1` (centres undefined) the figure was 69.7%; with `Cn1cc(CN2C[C@H]3CCC[C@@]3(COCC3CC3)C2)cn1`, 8.6%; with `CN1CCCC1c1cncc(C(=O)NCC2CC2)n1` (centres undefined), -80%.
With `O=C(c1cnccn1)N1CCN2C[C@H](OCc3ccccn3)C[C@H]2C1` the figure was -0.182%; with `O=C(Cc1ccccn1)N1CCC2(CC1)CN(c1ncccn1)CCO2`, 27.6%.
Regarding `O=C(c1cnccn1)N1CCC2(CC1)C(=O)NCC2c1ccccc1` (centres undefined), the INHIBITION worked out at 49.7%.
In the case of `OCc1cc2ccccc2nc1N1CCCCC1` it was 53.1%; in that of `COc1cc(N2CCC3(CCN(Cc4csc(C)n4)C3=O)C2)ncn1` (centres undefined), 90.1%; in that of `CC(C)N(CCNCc1ccc(C#N)cc1)C1CC1`, -8.45%.
For `c1nc(N2CCCC2)ncc1CN1CCCC(CN2CCCCC2)C1` (centres undefined), the INHIBITION is given as 21.1%.
In the case of `Cc1ccc(CN2Cc3nccn3CC(CN(C)C)C2)s1` (centres undefined) it was 64.9%; in that of `COCCN1C(=O)CCC12CCCN(C(=O)CC1CC1)CC2` (centres undefined), -15.9%; in that of `CNC(=O)C1CN(C(=O)COc2ccccc2)Cc2cn(C)nc21` (centres undefined), 42.6%.
In the case of `CC(C)S(=O)(=O)C(C)C(=O)NCc1ccccc1OCc1ccccc1` (centres undefined) it was 42.5%; in that of `Cc1cc(C(=O)N2CCOC(c3nc(C(C)C)n[nH]3)C2)no1` (centres undefined), 25.1%.
With `COCCCNS(=O)(=O)c1ccc2c(c1)NC(=O)C(C)O2` (centres undefined) the figure was -35.5%; with `O=C1CC2(CCCC2)CC(=O)N1CCn1cnnc1`, -28.9%; with `COCC(=O)NCCn1nc(-c2cc(C)oc2C)ccc1=O`, -0.275%.
On to `OC1(CNCCSc2ccccn2)CCCNC1` (centres undefined), for which the INHIBITION was determined as 38.3%.
With `CN(C)C(=O)N1CC[C@H]2[C@H]1CCN2c1nncs1` the figure was 2.4%; with `COc1cc(OC)cc(C2CC(=O)Nc3c2nc2n3CCCC2)c1` (centres undefined), 1.19%.
With `CCc1nnsc1C(=O)NC1CCN(CCOc2ccc(Br)cc2)CC1` the figure was 80%.
With `CCOc1ccccc1CNC1CCCN(Cc2noc(C)n2)C1` (centres undefined) the figure was 21.5%; with `Cc1cnn(C2CN(CC(O)c3ccccc3)C2)c1` (centres undefined), 29%; with `Cc1ccc(CN2CC[C@@H](O)[C@@H]2Cc2ccccc2)o1`, 42.3%.
Take `Cc1ccc2c(ccn2CCC(=O)NC[C@@H]2CCCN3CCCC[C@H]23)c1`: the INHIBITION is listed as -3.95%.
With `Cc1nc(C)n(C2CCCN(C(=O)c3cccc4[nH]ncc34)C2)n1` (centres undefined) the figure was -50.8%; with `O=C([C@@H]1C[C@@H]2CCN(C3CCOCC3)C[C@@H]2O1)N1CCOCC1`, -9.26%.
In the case of `CCOc1no[n+]([O-])c1-c1ccccc1` it was 36.9%; in that of `Cc1cncc(C2CCCN(C(=O)c3cn(C)nc3C)C2)n1` (centres undefined), 36.7%; in that of `COc1ccc(-c2cc(CN)nc3ccnn23)cc1`, 35.2%.
In the case of `CC(C)(C)c1nc(CN(Cc2cccnc2)C2CN3CCC2CC3)no1` (centres undefined) it was 54.8%; in that of `COCCN1CCc2cc(C(=O)O)c(NCC3CC3)nc2CC1`, -17.2%; in that of `CCCn1cnc2c(cnn2-c2cccc(C)c2C)c1=O`, -70.6%.
Turning to `Nc1cc(-c2cc[nH]n2)nc(N2CCCC2)n1`, the INHIBITION is 20.5%.
Consider `Cc1cnc(CN(C)C2CCN(CC(=O)Nc3nncs3)C2)o1` (centres undefined), for which the INHIBITION is listed as 20.9%.
In the case of `NC(=O)NC(=O)CN1CCN(c2nccs2)CC1` it was 24%.
With `CCc1ccc(C(=O)Nc2ccc3c(c2)N(C)CCN(C)C3)o1` the figure was 66.9%; with `CC1CCN(CCCNC(=O)c2ccc(N(C)S(C)(=O)=O)cc2Cl)CC1`, 79.2%.
In the case of `Cc1cnn(CC2CCCN2Cc2coc(-c3ccccc3)n2)c1` (centres undefined) it was -14.2%; in that of `Cc1cccc(CN2Cc3[nH]nc(COc4cccnc4)c3C2)n1`, 34.9%; in that of `CN1CCCc2cc(CNC(=O)c3cccnc3O)ccc21`, -18.8%.
Consider `O=C1CC2(CCCCN2C(=O)c2ccccc2)CN1CC1CC1` (centres undefined), for which the INHIBITION was 29.7%.
In the case of `COc1cccc(CN(C)Cc2c(C)noc2C)c1OC` it was -6.61%.
For `CCS(=O)(=O)N1CCN(C(C)c2ncc(-c3ccccc3)o2)CC1` (centres undefined), the INHIBITION was 12.9%.
With `COc1cc(N2C[C@H](C(=O)NCC3CC3)[C@@H]3CCO[C@@H]3C2)ncn1` the figure was -29.3%; with `CC1CCCN(C(=O)NCCCn2cncn2)C1` (centres undefined), 9.45%; with `CCCn1cc(-c2cc(-c3cc(CC)n[nH]3)c(C#N)c(N)n2)c(C)n1`, 64.5%.
Turning to `O=C(Cc1ccccc1)N1CC[C@H]2[C@@H]1CCC(=O)N2Cc1ccncc1`, the INHIBITION is on record as 3.25%.
In the case of `COCCN1C(=O)[C@@H]2CC[C@H]1CN(C(=O)COc1ccc(F)c(Cl)c1)C2` it was -102%; in that of `O=C(O)c1cc2c(nc1O)CC(c1cccs1)CC2=O` (centres undefined), -6.32%; in that of `COc1cccc(C(=O)N2CCc3c(nc(N)[nH]c3=O)C2)c1OC`, -6.91%.
With `CCNC(=O)[C@@H]1C[C@H](N)CN1C(=O)C1(c2ccc(OC)cc2)CCCC1` the figure was -12.7%; with `c1ncn(CC2CN(Cc3ccc4c(c3)OCCO4)CCO2)n1` (centres undefined), 17.4%.
With `CCN(CC)C(=O)CNC(=O)c1ccc(-c2ccsc2)nc1C` the figure was 34.5%.
For `Cc1ncnc2c1CCN(CC1CCOC1)CC2` (centres undefined), the INHIBITION is on record as 18.3%.
With `Cn1ccc2ccc(C(=O)N3CC[C@@]4(O)CCCC[C@H]4C3)cc21` the figure was 18.3%.
With `CCc1nnc(CN(C)c2cc(C)nc3c(C)c(C)nn23)o1`, the INHIBITION was 36.7%.
With `CC(=O)NCc1ccc(C(=O)Nc2ccc3c(c2)C(=O)NC3)cc1` the figure was -20%; with `CN(C)C(=O)[C@H]1C[C@H]2CN(S(=O)(=O)Cc3ccccc3)C[C@@H]1O2`, 19.9%; with `Cn1nnc2c1CCN(C(=O)C1CCC1)C2COCCN1CCCC1` (centres undefined), 19.5%.
In the case of `c1cncc(COCc2nnc3n2CCN(Cc2ccco2)C3)c1` it was 53.4%.
With `Cc1cc(C(=O)N2CC[C@](C)(O)[C@H](C)C2)c(C)n1C` the figure was -12.2%.
For the molecule `CC(C)c1noc(C(C)N2CCN(Cc3noc(C4CC4)n3)CC2)n1` (centres undefined), the INHIBITION came out at 27.6%.
Turning to `CCCc1nc2c(c(C)c(C)n2Cc2ccncc2)c(N)c1CC`, the INHIBITION is given as 77.9%.
With `CCN(CC)CCN(C)Cc1cn(C)nc1-c1ccc2c(c1)OCCO2` the figure was 39.4%; with `O=C(N1CCCC1)N1C[C@H]2CCC[C@@]2(COCc2ccccn2)C1`, 63.8%.
With `O=C(c1ccc(N2CCCC2)nn1)N1CCCC(n2ccnc2)C1` (centres undefined) the figure was 29.2%.
With `Cc1cc(N2CCN(c3nc4ccccc4cc3CO)CC2)nc(C)n1` the figure was 48.8%; with `CN1CCN(C(=O)C2CCCc3[nH]ncc32)CC1` (centres undefined), -3.12%.
As to `CCOCC1CN(Cc2ccccn2)Cc2nn(CC3CC3)cc21` (centres undefined), the INHIBITION was found to be -2.17%.
Consider `CC(=O)NCCc1ccc(S(=O)(=O)Nc2ccc(C)cc2F)s1`, for which the INHIBITION stood at -44.2%.
As for `CN1CCN(C[C@@H]2CN(C3Cc4ccccc4C3)C[C@@H]2CO)CC1`, the INHIBITION is listed as 8.51%.
With `CCc1cc(CN2CCCCC2c2ccc(F)cc2)on1` (centres undefined) the figure was 65.7%; with `CN(Cc1csc(-c2cccs2)n1)C(=O)CN1CCOC1=O`, 55%; with `COCCN1CCCC1(C)c1nc(C)cc(N)n1` (centres undefined), -3.94%.
With `Cc1nc(C)n(C2CCCN(C(=O)c3c[nH]c(C(C)C)n3)C2)n1` (centres undefined) the figure was 40.9%; with `NC(=O)C1CCN(C(=O)CCn2c(C(F)(F)F)cc3cccnc32)CC1`, 1.5%; with `COCCN1CCN(S(C)(=O)=O)Cc2cccnc21`, -0.284%.
On to `CCCOc1ccc(C2SCC(=O)Nc3c2c(=O)[nH]n3C(C)C)cc1` (centres undefined), for which the INHIBITION is on record as 15.1%.

These data come from ChEMBL document CHEMBL4513216, “Probing the Open Global Health Chemical Diversity Library for Multistage-Active Starting Points for Next-Generation Antimalarials” (ACS Infect Dis, 2020).
